# aSyn UTR inh – MLPCN primary screen, SNCA 5' untranslated region; alpha-synuclein 5'UTR reporter, inhibitor activity; inhibition, % (tested at 7.5 µM); 300,000 compounds, 0.82% hits; in the data active = inhibition above about 60%; inconclusive = no clear call, values can overlap the other calls;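 also: H4 neuroglioblastoma cells stably carrying SNCA 5'UTR luciferase fusion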
# Gli-Sufu block – blocks Gli-Sufu signaling in a luciferase reporter; 340,000 compounds, 0.74% hits; Sufu-KO-LIGHT fibroblasts, Gli luciferase reporter luminescence; inhibition, % at 5 µM;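 active = inhibition above about 55%, limit read from the data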
# 697 NFkB inh – inhibitors of the PMA/ionomycin-induced NF-kB reporter in 697 B cells; 697 B-cell NF-kB luciferase reporter, 16 h; inhibition, % at 4 µM; 330,000 compounds, 0.33% hits; AID 435022; in the data active = inhibition above about 35%
# Mdm2-MdmX inh – disrupts the human Mdm2-MdmX interaction. O15151+Q00987. SaOS-2 split-luciferase Mdm2/MdmX complementation, luminescence. inhibition, % at 8 µM. 330,000 compounds, 3% hits. AID 485346;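 active = inhibition of at least 50% at 8 µM in the primary screen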
# Jurkat NFkB inh – lowers PMA/ionomycin-induced NF-kB signal in Jurkat cells; PMA/ionomycin-induced NF-kB luciferase reporter, luminescence; AID 435003; 330,000 compounds, 0.53% hits; inhibition, % at 4 µM; in the data active = inhibition above about 50%
# CSC inhib – cancer stem cell inhibition; cancer stem cell-like cells viability, luminescence; inhibition, % at 7.5 µM; 300,000 compounds, 1.1% hits; AID 2717; in the data active = inhibition above about 75%; inconclusive = no clear call, values can overlap the other calls; tested in HMLE shEcad cells
# Mdm2-MdmX conf – human Mdm2/MdmX binding inhibition, confirmed | shares compounds with Mdm2-MdmX inh | luminescent assay | inhibition, % at 8 µM | 10,000 compounds, 55% hits; in the data active = inhibition above about 40%
# Full FLuc ctr – inhibits full-length luciferase, flagging false Mdm2/MdmX hits | shares compounds with Mdm2-MdmX inh | SaOS-2 full-length luciferase counterscreen, luminescence | inhibition, % at 8 µM | 6,200 compounds, 77% hits;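 active = mean inhibition at 8 µM reaching about 37%, which flags the compound as non-specific, limit read from the data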;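 also: p53-null SaOS-2 cells with luciferase driven by a doxycycline-inducible promoter; compound on cells about two nights before reading with doxycycline added after day one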
# Numbers stand for hits; – = inactive; ? = inconclusive; · = not tested or not shown. A selection: hits, their analogues and other compounds. The true share with any hit is near 4.5%.
SMILES,aSyn UTR inh,Gli-Sufu block,697 NFkB inh,Mdm2-MdmX inh,Jurkat NFkB inh,CSC inhib,Mdm2-MdmX conf,others
O=C(NCCN1CCCC1)c1ccc2c(c1)N(Cc1ccccc1)C(=O)c1ccccc1S2(=O)=O,–,–,–,–,–,·,·,
CC(C)(C)c1ccc(Cn2nnc3c(=O)[nH]c(C4CCN(C(=O)c5ccco5)CC4)nc32)cc1,–,–,–,–,–,·,·,
O=C(CN1C(=O)c2ccccc2C1=O)OCCOCCN=C1NS(=O)(=O)c2ccccc21,–,–,–,–,–,–,·,
O=C1[C@@H](Oc2ccccc2)[C@@H](c2cnc3ccccc3c2)N1c1ccccc1,·,–,–,53,·,·,54,Full FLuc ctr=56
CC(C)CN1C(=O)c2ccc(NC(=O)Cc3ccccc3)cc2C1=O,–,–,–,–,–,–,·,
O=[N+]([O-])c1ccc(-c2nc(Nc3ccc(O)cc3)c3ccccc3n2)cc1,–,–,–,70.3,–,–,–,
Nn1cnc2c(c1=O)C1(CCCCC1)Cc1ccccc1-2,–,–,–,–,–,–,·,
CC(CC(=O)N1CCN(S(=O)(=O)c2ccc([N+](=O)[O-])cc2)CC1)c1ccccc1 (stereo not drawn),·,–,–,–,–,–,·,
O=C(Nc1nc(-c2ccc3ccccc3c2)cs1)C1CCN(S(=O)(=O)c2cccs2)CC1,–,–,–,–,–,–,·,
Brc1nc(-c2ccccc2)nc(-c2ccccc2)c1Br,–,–,–,79,–,–,–,
COc1cc(-c2nnc3sc(C4CCCCC4)nn23)cc(OC)c1OC,–,–,–,57,–,–,–,
CCOC(=O)c1cc(-c2ccccc2)sc1NC(=O)CC,–,–,–,–,–,–,·,
CCC(C)Nc1nc(-c2cccc(OC)c2O)nc2ccccc12 (stereo not drawn),–,–,–,–,–,–,·,
O=[N+]([O-])c1ccc(Sc2nc3ccccc3o2)c([N+](=O)[O-])c1,–,–,–,99,–,106,76,Full FLuc ctr=–
COc1ccc(-c2cc(C#N)nc(Cl)n2)cc1,–,–,–,68,–,–,–,Full FLuc ctr=38
N#CC1=C(N)NC(SCc2ccc(F)cc2)=C(C#N)C12CCCCC2,–,–,–,59,–,–,60,Full FLuc ctr=72
O=S(Cc1ccc(Br)cc1)Cc1nnc(SCc2ccc(Cl)cc2)n1-c1ccccc1 (stereo not drawn),–,–,–,50,–,–,–,Full FLuc ctr=70
Cc1cc(C(=O)COC(=O)c2cccc(NS(C)(=O)=O)c2)c(C)n1CC1CCCO1 (stereo not drawn),·,–,–,70,–,–,74,Full FLuc ctr=97
CCOC(=O)c1c(-c2ccc(F)cc2)csc1NC(=O)c1c(-c2ccccc2)noc1C,–,–,–,85,–,–,50,Full FLuc ctr=48
CC1Cc2ccccc2N1C(=O)c1cc2c(=O)n3ccccc3nc2n1C (stereo not drawn),–,–,–,53,–,–,–,
CCCC12C(=O)C(C)(C(c3ccccc3)=C1c1ccccc1)C1C(=O)N(c3ccc(C)cc3)C(=O)C12 (stereo not drawn),–,–,–,80,–,–,80,Full FLuc ctr=69
Cc1cc(C)cc(-n2nnc(C(=O)NCc3ccccc3Cl)c2N)c1,–,–,–,–,–,–,·,
COc1ccc(NC2=Nc3ccccc3N3C2=Nc2c(c(C)nn2-c2ccc(C)cc2)C3c2cccnc2)cc1 (stereo not drawn),–,–,–,–,–,–,·,
O=[N+]([O-])c1ccc2nc[nH]c2c1,·,–,·,·,·,·,·,
CC(C)c1ccc(Nc2nnc(SCC(=O)Nc3ncc(S(=O)(=O)c4ccc([N+](=O)[O-])cc4)s3)s2)cc1,–,–,–,–,–,–,·,
Cc1ccc(CSc2nc3ccccc3c(=O)[nH]2)cc1,–,–,–,–,–,–,·,
O=C(N/N=C(\Cc1ncc[nH]1)c1ccccc1)c1ccccc1,74.2,·,–,76.1,–,–,52.6,Full FLuc ctr=–
O=C(NCc1ccco1)c1ccc(Cn2c(=O)c3sccc3n(Cc3cccc(F)c3)c2=O)cc1,–,–,–,–,–,–,·,
COc1ccc(C(=O)C(CCCCC(CN(C)C)C(=O)c2ccc(OC)cc2)CN(C)C)cc1 (stereo not drawn),–,–,–,86,–,–,59,Full FLuc ctr=–
O=C1CCN(S(=O)(=O)c2cccs2)c2ccc(C(F)(F)F)cc2N1,–,–,–,–,–,–,·,
